Screen size: about 16,000 compounds; about 5,800 (36%) were called active. Not shown: some 23% with an inconclusive outcome. Some of the results follow. Unmarked numbers belong to inactive results. The call rests on the fitted dose curve; in most records, active means well fitted curve in the direction sought with a large enough effect; inconclusive means small, poorly fitted or top-dose-only effect, or effect the other way; inactive means no such curve, though single readings can be large or run the other way.
Each compound was assayed against Cytochrome P450 2C19 (Homo sapiens) (UniProt P33261) (assay: Cytochrome panel assay with activity outcomes). Conditions: recombinant CYP, pro-luciferin dealkylation, luminescence, p450-cyp2c19; series mostly up to 57.1 µM.
On the % scale 0 is the no-effect control and ±100 the full control effect.

Sequence of Cytochrome P450 2C19 (Homo sapiens) (P33261 whole entry, looked up): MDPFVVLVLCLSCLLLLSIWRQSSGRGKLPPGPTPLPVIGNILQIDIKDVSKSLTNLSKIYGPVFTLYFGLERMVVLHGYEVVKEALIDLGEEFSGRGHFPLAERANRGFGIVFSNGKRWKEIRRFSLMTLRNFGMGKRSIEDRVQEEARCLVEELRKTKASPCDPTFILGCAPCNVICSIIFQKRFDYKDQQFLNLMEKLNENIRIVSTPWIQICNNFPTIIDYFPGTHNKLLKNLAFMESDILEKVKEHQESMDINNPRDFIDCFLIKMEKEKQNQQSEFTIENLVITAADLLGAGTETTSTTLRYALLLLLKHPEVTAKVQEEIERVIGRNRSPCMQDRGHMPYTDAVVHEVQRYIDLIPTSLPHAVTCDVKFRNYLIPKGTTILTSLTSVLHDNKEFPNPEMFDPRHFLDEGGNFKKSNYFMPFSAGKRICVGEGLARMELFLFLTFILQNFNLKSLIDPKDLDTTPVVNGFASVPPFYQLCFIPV

SMILES | activity, negative = inhibition | AC50
Cc1nn(C)c(Cl)c1S(=O)(=O)N[C@@H](c1ccccc1)[C@]1(C)C[C@H]1[C@@H](C)C(=O)Nc1ccc2ccccc2c1 |  | inactive
Cc1cc(NC(=O)C2C3C(=O)N(Cc4ccc(Cl)cc4)C(C(=O)NC(C)(C)C)C34C=CC2(C)O4)no1 (stereo not drawn) |  | inactive
CC(C)(C)NC[C@H](O)COc1cccc2c1CCC(=O)N2 |  | inactive
CCOC(=O)COc1c(OC)cc(Cl)cc1C1Nc2ccccc2C(=O)N1c1ccc(F)cc1 (stereo not drawn) |  | 0.501 µM (active)
CN(C)c1ccc(-c2nccc(Nc3ccc(F)cc3)n2)cc1 |  | 3.16 µM (active)
O=C(Nc1ccc2nc(SCc3ccc(Cl)cc3)sc2c1)c1ccccc1C(=O)N1CCOCC1 |  | 3.98 µM (active)
CNc1nc(-c2cccc(C#N)c2)nc2ccccc12 |  | 7.94 µM (active)
CCN1CCCC1CNC(=O)CCNC(=O)c1cc(OC)c(OC)c(OC)c1 (stereo not drawn) |  | inactive
O=C(Cc1ccccc1)Nc1nc2ccc(Cl)cc2c2nc(-c3ccco3)nn12 |  | 1.58 µM (active)
Cc1ccc(Oc2ncc(CN3CCOCC3)s2)cc1 |  | 1.78 µM (active)
COC(=O)C1=C(C)NC(C)=C(C(=O)OCCSc2ccccc2)[C@@H]1C |  | 0.2 µM (active)
Cc1c(NC(=S)N/N=C/c2ccc(O)cc2)c(=O)n(-c2ccccc2)n1C |  | inactive
N[C@@H]1[C@@H]2[C@@H]3C[C@H]4N(CC[C@@]14C(=O)C(=O)O)CC3=CCO[C@@H]2CC(=O)O | -13.5% [at 11.4 µM] | 
O=C(NNC(=O)c1ccccc1)C(=O)N1CCCCC1 |  | inactive
Brc1ccc(-c2csc(N3CCC(c4ccccc4)C3)n2)cc1 (stereo not drawn) |  | 10 µM (active)
CCN(CC)c1ccc2c(Cl)cc(=O)oc2c1 |  | 11.2 µM (active)
CCOCC(=O)Nc1cc(C(=O)Nc2cccc(C)c2C)ccc1Cl |  | inactive
Cc1nnc(NS(=O)(=O)c2ccc(N)cc2)s1 | 23.1% [at 25.6 µM] | 
COc1ccc(CNC(=O)c2csc(Cc3ccc(Cl)cc3)n2)cc1 |  | 2.51 µM (active)
Nc1nnnn1/N=C\c1ccc(Cl)c([N+](=O)[O-])c1 |  | 0.2 µM (active)
Cc1nc2cnc(N(C)C)nc2n(Cc2ccc(F)cc2)c1=O |  | 1.58 µM (active)
O=C(CSC1CC(=O)N(CC(c2ccccc2)c2ccccc2)C1=O)Nc1ccc(Cl)cc1 (stereo not drawn) |  | 1.58 µM (active)
C=CCc1ccccc1OC[C@H](O)CNC(C)C |  | inactive
NC(=O)N1c2ccccc2C=Cc2ccccc21 | -26.8% [at 25.6 µM] | 
Cn1cccc1C(=O)N1CCC2(CC1)CN(c1ccncc1)C2 |  | 1.26 µM (active)

SMILES | activity, negative = inhibition | AC50
COCC(=O)N1CCC2(CC1)CN(C(c1ccccc1)c1ccccc1)C2 |  | inactive
CC(=O)Oc1ccccc1C(=O)Oc1ccccc1C(=O)O |  | inactive
CCCCC[C@H](O)c1cccc(OCc2ccc3ccccc3n2)c1 |  | 6.31 µM (active)
Cc1onc(C(=O)/C=C/N(C)C)c1C(=O)Nc1nccs1 |  | inactive
CC(=O)[C@@H]1CC[C@@H]2[C@@H]3C[C@H](C)C4=CC(=O)CC[C@@]4(C)[C@H]3[C@H](O)C[C@]21C |  | inactive
COc1cc(NC(=O)c2cc3nc(-c4ccccc4)cc(-c4ccccc4)n3n2)cc(OC)c1OC |  | 6.31 µM (active)
CN(C)CCNc1oc(COc2ccc(Cl)cc2Cl)nc1C#N |  | inactive
Cn1c(=O)c(-c2cccc(C#N)c2)nc2cnc(Oc3ccccc3)nc21 |  | inactive
O=S(=O)(c1ccc(Cl)s1)N1CCc2ccccc2C1 |  | 0.708 µM (active)
COc1ccc(NC(=O)CSc2ccc3c4c(cccc24)C(=O)c2ccccc2-3)cc1 |  | 0.708 µM (active)
CCc1ccccc1NC(=O)C1C(c2ccccc2)C1(Cl)Cl (stereo not drawn) |  | 1.78 µM (active)
COc1ccc(C(=O)n2nc(-c3ccccc3)nc2SC)cc1 |  | inactive
O=C(O)c1nnsc1-c1ccc(-c2snnc2C(=O)O)cc1 | -40.8% [at 11.4 µM] | 
CC(C)Cn1c(=O)n(C)c(=O)c2[nH]cnc21 |  | inactive
NC(=O)/C(=N\OC(=O)c1ccco1)c1nc(-c2ccc(Br)cc2)cs1 |  | 20 µM (active)
COc1ccc(OC(=O)c2ccncc2)cc1 |  | 1.41 µM (active)
COc1cc2c(CCNC(C)=O)c[nH]c2cc1Cl |  | 5.01 µM (active)
O=C(N/N=C/c1cccnc1)c1ccc([N+](=O)[O-])cc1 |  | inactive
COCCn1c(=O)cnc2cnc(Nc3cccc(OC)c3)nc21 |  | inactive
O=C(COc1ccccc1C(=O)N/N=C\c1ccc(O)c(O)c1)N/N=C/c1ccc(O)c(O)c1 |  | 15.8 µM (active)
COc1ccc(CNc2ncncc2-c2ccccc2C(F)(F)F)c(OC)c1 |  | 1.58 µM (active)
O=P(O)(O)O[C@@H]1O[C@H](CO)[C@@H](O)[C@H](O)[C@@H]1O | 38.5% [at 11.4 µM] | 
O=C(O)c1cc2ccccc2c(Cc2cc3ccccc3c(C(=O)O)c2O)c1O (tested in a mixture with another compound) |  | inactive
Cc1nn(-c2ccc(F)cc2)c(C)c1NS(=O)(=O)c1ccc2ccccc2c1 |  | 0.316 µM (active)
COc1ccc(CC(=O)NCCN2CCCC2)cc1 |  | inactive

SMILES | activity, negative = inhibition | AC50
Cc1ccc(OCC(=O)N2CCN(c3ccc([N+](=O)[O-])c(N4CCOCC4)c3)CC2)cc1 |  | 14.1 µM (active)
COc1ccc(-c2nc3cnc(N4CCNCC4)nc3n(C3CC3)c2=O)cc1 |  | inactive
CC(C)C(=O)Nc1ccc(Sc2ccc(F)cc2)cc1 |  | 7.94 µM (active)
C#C[C@]1(O)CC[C@@H]2[C@H]3CCC4=CCCC[C@@H]4[C@@H]3CC[C@@]21C |  | 3.98 µM (active)
O=c1c(-c2nc3ccccc3s2)cccn1Cc1ccccc1 |  | 2 µM (active)
Cn1cccc1C(=O)N1CCC2(CCCN(c3ccc(-c4ccccc4)cc3)C2)CC1 |  | inactive
N=C(c1ccc2ccccc2c1)c1ccccc1Cc1ccccc1 |  | 3.98 µM (active)
O=C(NC(=S)NNC(=O)c1cccs1)c1ccco1 |  | inactive
COc1cc(/C=C(/C#N)c2nc3ccccc3[nH]2)ccc1OCC(=O)Nc1ccccc1C |  | 4.47 µM (active)
C[C@H](NC(=O)c1ccc(Cl)c(Cl)c1)c1ccc(-c2ccccc2)cc1 |  | 1.26 µM (active)
CCCCCC(=O)O[C@H](CC(=O)O)C[N+](C)(C)C |  | inactive
[N-]=[N+]=NC[C@@H]1O[C@@H](n2cnc3c(N)ncnc32)[C@@H]2O[C@@H]21 | 18.5% [at 11.4 µM] | 
COc1ccc(O[C@H]2C=C[C@@H](c3ccccc3)O[C@H]2COC(=O)CC/C(C)=N\O[C@@H](C)CN2CCCc3nc(C)c(C)cc32)cc1 |  | 3.16 µM (active)
CN1[C@@H]2CC[C@H]1CC(OC(=O)c1c[nH]c3ccccc13)C2 (stereo partly drawn) |  | inactive
COc1ccc(NC(=O)N2CC[C@@]3(CCCN(C(=O)c4ccc(OC)cc4)C3)C2)cc1 |  | inactive
Cc1ccc(C(=O)NNC(=O)CSc2nnc(-c3ccncc3)n2-c2ccc(C)cc2)cc1 |  | 5.62 µM (active)
COc1cccc(Cn2c(NCc3cccnc3)nc3c2c(=O)n(C)c(=O)n3C)c1 |  | 17.8 µM (active)
C=C(C)C1CC=C(C)/C(=N/NC(=O)c2ccc(NC(=O)c3cccc(C)c3)cc2)C1 (stereo not drawn) |  | 1.41 µM (active)
COc1ccc(C2C(C#N)=C(N)N(Nc3ccccc3)C3=C2C(=O)CC(C)(C)C3)cc1C (stereo not drawn) |  | 2.24 µM (active)
C[C@@H]1C(=O)N(C)C(=O)c2nc[nH]c21 |  | inactive
Cc1cnc(NC(=O)CCCc2nc3ccccc3s2)s1 |  | 7.94 µM (active)
CCCC[C@@H]1C[C@H]1C(NC(=O)c1ccccc1)c1ccccc1C(F)(F)F (stereo partly drawn) |  | 0.501 µM (active)
COCCn1c(=O)c(-c2cccc(C#N)c2)nc2cnc(N(C)C)nc21 |  | inactive
Cc1cccc(-c2n[nH]c([N+](=O)[O-])n2)c1 |  | inactive
CSc1c(-c2ccccc2)nc2ccc(Cl)cc2c1C(=O)O |  | inactive

SMILES | activity, negative = inhibition | AC50
COc1cc(CNCc2cccs2)cc(Br)c1OC |  | 2.51 µM (active)
COC(=O)CSc1nc(C)cc(C(F)(F)F)c1C#N |  | 25.1 µM (active)
Cc1ccc(=O)n(-c2ccccc2)c1 |  | inactive
c1cncc(-c2nc(N3CCNCC3)c3ccccc3n2)c1 |  | inactive
CCN1C(=O)C(CC(=O)Nc2ccc(OC)cc2)N(Cc2cccs2)C1=S (stereo not drawn) |  | 0.355 µM (active)
COc1ccc2c(c1)CCc1c(C(=O)N3CCCCCC3)noc1-2 |  | 11.2 µM (active)
COc1cc(NCCC(=O)O)c2ncccc2c1 | -14.2% [at 11.4 µM] | 
O=C(CSc1nc2ccccc2c(=O)n1NC(=O)Cc1ccccc1)NCc1ccccc1Cl |  | 0.794 µM (active)
CN(C)c1ncc2nc(CCc3ccccc3)c(=O)n(C3CC3)c2n1 |  | 15.8 µM (active)
CCC(C)OC(=O)C1=C(C)NC(=O)CC1c1ccccc1OC (stereo not drawn) |  | 2 µM (active)
CCCNC(=O)OC[C@@H]1O[C@H](CCO/N=C(\C)CCN2CCCc3nc(C)c(C)cc32)C=C[C@@H]1Oc1ccc(OC)cc1 | -43.5% [at 11.4 µM] | 
Cc1ccc(C(=O)NC(=S)NCC2CCCO2)cc1 (stereo not drawn) |  | 6.31 µM (active)
CC(=O)c1c(C(C)=O)c(C)n(NC(=O)c2ccccc2Cl)c1C |  | inactive
CCNc1ncc2nc(-c3cc(F)cc(F)c3)c(=O)n(C[C@H]3CCCO3)c2n1 |  | inactive
CC(=O)NCCNc1ncncc1-c1ccccc1C(F)(F)F |  | inactive
COc1ccc(CCNC(=O)c2ccccc2NC(=O)c2ccco2)cc1OC |  | 11.2 µM (active)
NS(=O)(=O)c1cccc2c1c([N+](=O)[O-])cc1nc(O)c(O)nc12 |  | inactive
CSc1ccc2nnc(-c3cccc(F)c3)n2n1 |  | 15.8 µM (active)
C=CCOc1ccccc1OC[C@H](O)CNC(C)C |  | inactive
CCC(CC)c1nnc(NC(=O)c2cccc(S(=O)(=O)N3CCc4ccccc43)c2)s1 |  | 7.94 µM (active)
Cn1cc(-c2nc3cnc(Oc4ccccc4)nc3n(C3CC3)c2=O)c2ccccc21 |  | inactive
C#CCCCO/N=C1/C[C@@H](O)[C@@H](O)[C@@H]2[C@@H]3C(=O)N(CCC(=O)OCC)C(=O)[C@H]3CC[C@@H]12 | -1.53% [at 11.4 µM] | 
Cc1cc(C)c(C#N)c(SCc2cc3c(cc2Cl)OCO3)n1 |  | 6.31 µM (active)

Source: PubChem BioAssay AID1851 (National Center for Advancing Translational Sciences (NCATS), 2009)
